SMILES strings stand for the structures. The campaign covered roughly 63,000 compounds. About 1,100 (1.7%) were called active.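 How the source made its calls: active means compounds whose percent cytotoxicity in the single-dose primary screen, scaled between solvent and toxic-drug controls, exceeds 50; inactive means the rest.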 The list comes from a sample in which actives are over-represented; it also holds similar structures and randomly drawn compounds. Entries with a potency or affinity are not part of this list.

A short description of the assay: viability loss of HPDE-C7K cells – cell-based, fluorescence, HTS, primary screen (AID 431).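 Further: 0% = DMSO solvent wells and 100% = doxorubicin-treated wells.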 The note with it: HPDE-C7K KRASV12 cells, Alamar Blue viability, 48 h; at 10 µM; stronger effect = higher value. A general note: Resazurin is reduced to fluorescent resorufin, in cell work by metabolically active cells.
For the molecule `O=C(c1ccco1)N1C2C=CC(C2)C1(C(F)(F)F)C(F)(F)F` (stereo not given), the cytotoxicity is 0.4% (inactive).

In the case of `O=C1CC(c2ccccc2)n2nc(N3C(=O)CCC3=O)nc2N1` (stereo not given), the cytotoxicity was 2.8% (inactive).

Take `Cc1[nH]c2ccc(-c3nnc(SCC(=O)N4CCCc5ccccc54)o3)cc2c1C`: the cytotoxicity was 2.9% (inactive). Turning to `COc1ccc2c(c1)C(=O)CC(c1ccccc1F)O2` (stereo not given), the cytotoxicity was 7.5% (inactive). Next, `Cc1cc(N2C(=O)C(=O)/C(=C(/O)c3ccc(F)cc3)C2c2cccc(Br)c2)no1` (stereo not given): 72.5% (active); `COc1ccccc1-c1nnc2n1N=C(c1ccc(O)c(O)c1)CS2`: 54.8% (active); `COc1ccccc1C1C=C(c2ccc(C)cc2)Nc2nnnn21` (stereo not given): -8.9% (inactive). In the case of `COc1cccc(CN(C)CC(=O)NC(=O)NCc2ccco2)c1`, the cytotoxicity is -9.5% (inactive). Regarding `O=C(Nc1ccc2ccccc2c1)c1cccnc1`, the cytotoxicity is 0.5% (inactive).

Regarding `Cc1cc(NC(=O)c2cc(-c3cccnc3)nc3c(C)c(C)ccc23)no1`, the cytotoxicity is 8.8% (inactive). Regarding `CCOC(=O)C(C)Oc1cccc2c(=O)n(CC(=O)NCc3ccco3)ccc12` (stereo not given), the cytotoxicity is 61.1% (active). As for `COc1ccc(C(=O)Nc2nnc(-c3ccccc3)o2)cc1OC`, the figure is -0.9% (inactive); as for `CCN(CC)CCCNC(=O)Cn1cc2c(n1)CCC(C)C2` (stereo not given), 3.7% (inactive). As for `COc1cccc(-c2nc(N3CCCCC3C)c3ccccc3n2)c1O` (stereo not given), the figure is 63.1% (active); as for `CCOCCN1CCN(c2c(C)c(C)nc3cc(-c4cc(OC)cc(OC)c4)nn23)CC1`, 9.5% (inactive); as for `Cc1nc(SCC(=O)CC(=O)OC(C)C)c(C#N)c(C)c1C`, -4.4% (inactive).

As for `O=C(Nc1ncnc2sc3c(c12)CCC3)c1ccco1`, the cytotoxicity is 10.7% (inactive). `CCOC(=O)C(C)Sc1nc(-c2cccs2)ccc1C#N` (stereo not given): the cytotoxicity is 59.5% (active). `Cc1cccc(S(=O)(=O)Nc2cccc(-c3cn4ccsc4n3)c2)c1`: the cytotoxicity is 31.3% (inactive). `Cc1ccc(-c2nc3cccnc3o2)cc1NC(=O)COc1ccc(Cl)cc1C`: the cytotoxicity was 0.4% (inactive). Take `O=C(c1ccc(Br)o1)N1CCN(Cc2ccc3c(c2)OCO3)CC1`: the cytotoxicity was -4.9% (inactive).

Regarding `CSc1nsc(SC)c1NC(=O)OCCc1ccccn1`, the cytotoxicity was -3.5% (inactive). For the molecule `COc1ccc(CN(C(=O)CSc2nnc(-c3ccc(F)cc3)o2)c2ccc(F)cc2)cc1`, the cytotoxicity is -9.8% (inactive).

With `Cc1nc2cc(CO)ccc2s1`, the cytotoxicity is 1.8% (inactive).

On to `CCC(c1nnnn1C(C)(C)C)N1CCN(c2cc(Cl)ccc2C)CC1` (stereo not given), for which the cytotoxicity is -6.4% (inactive).

For `O=C(CSc1ncc(-c2ccc(F)cc2)n1Cc1ccco1)Nc1ccc2c(c1)OCO2`, the cytotoxicity was 86.3% (active). For the molecule `Cc1nn(-c2ccccc2)c(C)c1C(=O)OCC(=O)Nc1ccc2c(c1)OCO2`, the cytotoxicity was -6.3% (inactive). In the case of `O=C(O)c1ccccc1C(=O)c1cccs1`, the cytotoxicity was -9.3% (inactive). Turning to `Cc1cccc(NC(=O)c2cc3n(n2)C(C(F)(F)F)CC(c2ccc4c(c2)OCO4)N3)c1` (stereo not given), the cytotoxicity is 75.8% (active). For the molecule `CCc1ccc(-n2c(SCC(=O)Nc3cc(C)[nH]n3)nc3[nH]ncc3c2=O)cc1`, the cytotoxicity is -4.9% (inactive).

Consider `COc1ccc(C2=Nn3c(nnc3-c3ccccc3)SC2)cc1OC`, for which the cytotoxicity was 0.4% (inactive). With `COc1ccc(C2C(C(C)=O)=C(C)N=c3s/c(=C/c4ccc5c(c4)OCO5)c(=O)n32)cc1` (stereo not given), the cytotoxicity is -10.1% (inactive). `Cc1sc(NC(=O)CSc2nnnn2C2CCCC2)c(C#N)c1C`: the cytotoxicity was -6.4% (inactive). With `COc1cc2[nH]c(=O)n(CCCCCC(=O)N3CCN(c4ccccc4)CC3)c(=O)c2cc1OC`, the cytotoxicity was 15.8% (inactive). As for `COc1ccc(-c2nsc3c(N4CCCC4)ncnc23)cc1`, the cytotoxicity is 11.5% (inactive). For `O=C(CSc1nnc(Cc2ccccc2)o1)Nc1ccc(Br)cn1`, the cytotoxicity is -11.2% (inactive). Consider `CC(=O)N(c1ccc2oc(=O)sc2c1)S(=O)(=O)c1cccs1`, for which the cytotoxicity is 14.7% (inactive). In the case of `Cc1ccc2c(c1)CC1(CN2C)C(=O)OC2(CCCCC2)OC1=O`, the cytotoxicity is -4.6% (inactive). Consider `O=C(COc1ccccc1)Nc1nc2ccccc2[nH]1`, for which the cytotoxicity was -1.5% (inactive). As for `COc1ccc(S(=O)(=O)N(C)CC(=O)N2CCC(C)CC2)cc1Cl`, the figure is 9.5% (inactive); as for `Cn1c(NCCN2CCOCC2)nc2c1c(=O)n(Cc1cccc(Cl)c1)c(=O)n2C`, 22.4% (inactive); as for `CC1(C)CC(=O)C(C=Nc2cccnc2)=C(O)C1`, 7.1% (inactive). Next, `Cc1nc(SCC(=O)N2CCN(c3ccccc3)CC2)c2oc3ccccc3c2n1`: 54.9% (active); `O=C(COC(=O)C(O)c1ccccc1)NC12CC3CC(CC(C3)C1)C2` (stereo not given): -12.9% (inactive). In the case of `Cc1n[nH]c(C)c1S(=O)(=O)N1CCN(c2ccccn2)CC1`, the cytotoxicity was 7.4% (inactive). In the case of `Cc1ccccc1S(=O)(=O)Cc1ccc(C(=O)N2CCN(c3ccc(F)cc3)CC2)o1`, the cytotoxicity is 3.3% (inactive). As for `Cc1cc(NC(=O)C23CCC(C)(C(=O)O2)C3(C)C)no1` (stereo not given), the figure is 1.7% (inactive). As for `COc1ccc(Br)cc1C(=O)Nc1ccc(O)cc1`, the figure is -14.3% (inactive); as for `CC(Oc1ccc(Cl)cc1Cl)C(=O)NCCCn1ccnc1` (stereo not given), 2.8% (inactive). In the case of `COc1cccc(NC2=NC3(CCCCC3)N=C(N)N2)c1`, the cytotoxicity is -1.1% (inactive). As for `COc1ccc(-n2c3c(cc(C(=O)Nc4ccc5c(c4)C(=O)NC5=O)c2=O)C(=O)CCC3)cc1`, the figure is 61.2% (active); as for `CC(C)Cc1nc(N2CCN(C(=O)c3ccco3)CC2)c(C#N)c2c1CCC2`, 63.2% (active); as for `COc1ccc(C(=O)Oc2ccc3c(c2)OCO3)cc1OC`, -16.2% (inactive). As for `Cc1ccc(NC(=O)CC2SCCNC2=O)cc1Cl` (stereo not given), the figure is -0.4% (inactive). Regarding `N#CCc1ccc(NS(=O)(=O)c2ccc(N3CCCC3=O)cc2)cc1`, the cytotoxicity is -0.7% (inactive). As for `COc1ccc(Cl)cc1NC(=O)CN1CCC(n2nnc3cc(F)ccc32)CC1`, the figure is 5.7% (inactive); as for `Cc1cccc(N2CCN(C(=O)c3ccncc3)CC2C)c1` (stereo not given), 7.3% (inactive); as for `O=C1CCC(=O)N1c1cccc(-c2nc3ccccc3o2)c1`, 1.5% (inactive). For the molecule `COC(=O)c1cc(NC(=O)c2nccnc2C(=O)O)cc(C(=O)OC)c1`, the cytotoxicity was -2.1% (inactive).

`CN(C)S(=O)(=O)c1ccc(-c2ccccc2)cc1`: the cytotoxicity was -6.1% (inactive). Consider `COC(=O)c1ccc(Cl)c(NS(=O)(=O)c2ccc3c(c2)OCCO3)c1`, for which the cytotoxicity is 63.6% (active). As for `COc1ccc(C(=O)Nc2nc(-c3cccs3)cs2)cc1`, the figure is 38% (inactive); as for `CC(C)CC(NC(=O)C1CCC(C)CC1)C(=O)Nc1ccccn1` (stereo not given), -19.7% (inactive). As for `COc1ccc(-c2nnc3n2-c2ccccc2SC3)cc1OC`, the cytotoxicity was 0% (inactive). As to `NC(=O)CN1C(=O)C(O)(CC(=O)c2ccccc2O)c2ccccc21` (stereo not given), the cytotoxicity was -20.7% (inactive). Consider `CCOC(=O)N1CCN(C(=O)COc2ccc(S(=O)(=O)NC3CCCCC3)cc2C)CC1`, for which the cytotoxicity is -6.6% (inactive).

For the molecule `CN1C(=O)CC(N2CCN(C(c3ccccc3)c3ccccc3)CC2)C1=O` (stereo not given), the cytotoxicity is -16.6% (inactive). Take `O=C(CC1(O)C(=O)N(Cc2ccc3c(c2)OCO3)c2ccccc21)c1ccccc1` (stereo not given): the cytotoxicity is -28% (inactive). Consider `C=CCSC1=N/C(=C\C=C\c2ccco2)C(=O)S1`, for which the cytotoxicity is 33.1% (inactive). As for `O=C(c1cccc(F)c1)N1CCN(c2cccc(Cl)c2)CC1`, the figure is 26.8% (inactive); as for `CCCC(=O)N1CCN(S(=O)(=O)c2cc(Cl)ccc2OC)CC1`, -3.6% (inactive).

On to `Cc1cccc(N(CC(=O)NC2CCCCC2)C(=O)CCC(=O)Nc2cc(C)ccn2)c1`, for which the cytotoxicity was -11.1% (inactive). For `COc1cccc(OC)c1C(=O)Nn1c(C2CCC2)nc2ccccc2c1=O`, the cytotoxicity is -10.3% (inactive). `CCCCNC(=O)C1CCCN1C(=O)Nc1cccc(OC)c1` (stereo not given): the cytotoxicity is -7.7% (inactive).

For the molecule `CCOc1ccccc1C1CC(=O)NC2=C1C(=O)CCC2` (stereo not given), the cytotoxicity was 16.8% (inactive).

`CCC(=O)Oc1ccc(-c2nc(-c3cccnc3)no2)cc1`: the cytotoxicity was -6.1% (inactive). Consider `Cc1cc(NCCCN2CCOCC2)n2ncc(-c3ccc(Cl)cc3)c2n1`, for which the cytotoxicity is 23.7% (inactive). Consider `O=S1(=O)C=C(Sc2nnc(-c3ccccc3)o2)c2ccccc21`, for which the cytotoxicity is 26.2% (inactive).

`COc1ccc(Br)cc1C(=O)Nc1cccc(NC(=O)c2ccco2)c1`: the cytotoxicity is 0.2% (inactive).

As to `Cc1cc(C(=O)N2CCN(c3cccc(Cl)c3)CC2)c(C)o1`, the cytotoxicity is 62.7% (active). Take `CC1CCc2cc(F)ccc2N1C(=O)CCC(=O)O` (stereo not given): the cytotoxicity was -12.5% (inactive). On to `COc1cccc(C2=CC(c3cccc(OC)c3OC)n3nnnc3N2)c1` (stereo not given), for which the cytotoxicity was 58.1% (active). `COc1ccc(Cl)cc1S(=O)(=O)n1nnc2ccccc21`: the cytotoxicity is 4.4% (inactive). Next, `CCSc1nnc(NC(=O)CSc2nnc(Cc3cccn3C)n2-c2ccc(F)cc2)s1`: 49.5% (inactive); `CCCCCN=Cc1c(C)[nH]n(-c2nc3ccccc3s2)c1=O`: 13.1% (inactive); `CCOC(=O)CSC1=C(C#N)C(c2ccc(Cl)cc2)CC(=O)N1` (stereo not given): -10.7% (inactive). Regarding `CNS(=O)(=O)c1ccc(Oc2ccc(S(=O)(=O)NC)cc2)cc1`, the cytotoxicity is 9.9% (inactive).

Take `O=S(=O)(Nc1ccc2c(c1)nc1n2CCN(Cc2ccccc2)C1)c1ccc(Cl)cc1`: the cytotoxicity is 51.1% (active). Take `COc1cccc(C(O)c2cnc(C(C)C)n2C)c1OC` (stereo not given): the cytotoxicity was 10.6% (inactive). With `COc1cc(S(=O)(=O)NCC2CCCO2)c(OC)cc1Cl` (stereo not given), the cytotoxicity is -5.9% (inactive).

As for `CCCC(=O)Nc1ccccc1NC(=O)CN(C)S(=O)(=O)c1ccccc1`, the cytotoxicity was -1.8% (inactive). Take `O=C(Nc1ccc2c(c1)oc1ccccc12)c1cccnc1`: the cytotoxicity is 53.2% (active). For the molecule `CCOC(=O)c1c(C)noc1CP(=O)(c1ccccc1)c1ccccc1`, the cytotoxicity is 2.6% (inactive). As to `CCC(c1nnnn1Cc1ccccc1)N(Cc1ccco1)Cc1cc2cc(OC)ccc2[nH]c1=O` (stereo not given), the cytotoxicity was 22.2% (inactive). With `CCN(CCNC(=O)C1CCN(S(C)(=O)=O)CC1)c1ccccc1`, the cytotoxicity was -4.7% (inactive). Next, `CCC(NC(=O)OC(C)(C)C)C(=O)Oc1ccc2c3c(c(=O)oc2c1)CCC3` (stereo not given): -7.2% (inactive); `Cc1nnc(NC(=O)c2ccc(S(=O)(=O)N3CCCCCC3)cc2)o1`: 6.5% (inactive).

In the case of `COc1ccc(C(=O)c2ccc(N3CCOCC3)cc2)c(OC)c1`, the cytotoxicity was 4.5% (inactive).

For the molecule `Cc1c(NC(=O)OCCSc2nc(N(C)C)nc(N(C)C)n2)sc(=S)n1C`, the cytotoxicity is 66% (active). As for `COc1cc(C2CC(=O)c3cnc(N4CCN(Cc5ccccc5)CC4)nc3C2)cc(OC)c1OC` (stereo not given), the cytotoxicity is 50.1% (active).

Values taken from PubChem BioAssay AID431 (Sanford-Burnham Center for Chemical Genomics, 2006).
